We go through 7 compounds from PubChem BioAssay (Tox21).

Each structure is given as a SMILES string. Where “and” joins values, the source holds several entries; their conditions need not be identical. Equal values may be shown once. Unmarked numbers belong to inactive results. Records with an inconclusive call do not appear. Calls of active or inactive are those of the source. Unless noted, the call rests on the fitted dose curve; in most records, active means well fitted curve in the direction sought with a large enough effect in the repeat runs; inconclusive means weak or mixed curves; inactive means no such curve, though single readings can be large; an effect the other way counts as inactive or inconclusive.

Experiment [1] is described as follows: qHTS assay to identify small molecule agonists of the hypoxia (HIF-1) signaling pathway - cell viability counter screen (AID 1224844; calls by dose curve; further: nearly all actives have a fitted effect of over 50% in size; further: potency means the concentration at half of the fitted maximal effect). In short, it runs like this: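 HRE-bla ME-180 cells in medium with 0.5% dialyzed FBS were preincubated 5 hrs at 37C, exposed to compounds for 17 hrs, then viability was read as CellTiter-Glo luminescence after 30 min at room temperature, in the reporter wells.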
(In general: Quantitative high-throughput screening tests each substance at several concentrations.)

Experiment [2] is described as follows: qHTS assay to identify small molecule agonists of H2AX (AID 1224845; active means well fitted activation curve with a large enough effect in the signal ratio in the repeat runs, not every such curve was filed as active; the % refers to the signal ratio; further: potency means the concentration at half of the fitted maximal effect). In short, it runs like this: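 Wild-type CHO-K1 cells, plated overnight, exposed 3hr at 37C to 15 concentrations (0.76% DMSO final). Lysed, then HTRF anti-pH2AX (S139) cryptate and anti-H2AX-d2 antibodies, 24 hr room temperature; 665/620 nm emission read.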
The nature of experiment [3]: qHTS assay to identify small molecule antagonists of the estrogen related receptor (ERR) signaling pathway from Tox21 library (AID 1224848). Further: nearly all actives have a fitted effect of over 50% in size. Further: potency means the concentration at half of the fitted maximal effect. In short, it runs like this: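 ERR reporter cell line (from NTP) seeded 2,000 cells/well, rested 6 h at 37 C/5% CO2, then pin-dosed with compounds in DMSO. After 18 h at 37 C, ONE-Glo added; luminescence read after 30 min at room temperature.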

A short description of experiment [4]: qHTS assay to identify small molecule agonists of the estrogen related receptor (ERR) signaling pathway from Tox21 library (AID 1224849; calls by dose curve; further: nearly all actives have a fitted effect of over 15% in size). As to conditions: ERR reporter cell line, ONE-Glo luciferase, 18 h; at 92.4 µM (top of the series). The gist of the method:
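ERR reporter cell line (NTP) seeded, rested 6 h at 37 C/5% CO2, then pinned with Tox21 compounds in DMSO. After 18 h at 37 C, ONE-Glo luciferase luminescence was read following 30 min at room temperature.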

Experiment [5] is described as follows: qHTS RealTime-Glo MT Cell Viability Assay in HepG2 cells - 24 hour (AID 1224867). Further: nearly all actives have a fitted effect of over 50% in size. Further: potency means the concentration at half of the fitted maximal effect. In short, it runs like this:
(§1)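 Cells + NanoLuc/prosubstrate dispensed (600 cells/well) → 5 h at 37 C/5% CO2 → compounds in DMSO transferred → 40 h incubation at 37 C, luminescence read at 0, 8, 16, 24, 32, 40 h.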

Experiment [6] can be described thus: qHTS RealTime-Glo MT Cell Viability Assay in HEK293 cells - 32 hour (AID 1224868). Further: nearly all actives have a fitted effect of over 50% in size. Further: potency means the concentration at half of the fitted maximal effect. The gist of the method: (§2)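 Tox21 10K qHTS, HEK293, 600 cells/well, RealTime-Glo reagent co-dispensed with cells; 5 h preincubation, compound by pintool, 37 C, luminescence at 0–40 h.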
Experiment [7] is described as follows: A CellTox Green Cytotoxicity Assay to monitor cytotoxicity in HEK293 cells - 0 hour (AID 1224869). Further: nearly all actives have a fitted effect of over 50% in size. The gist of the method:
(§3)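 HEK293 cells premixed with CellTox Green dye were seeded at 600 cells/well and left 5 h at 37 C/5% CO2 before pin transfer of 23 nL compound in DMSO. Fluorescence from dye bound to dead-cell DNA was read during 40 h treatment.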

Experiment [8] in a line: qHTS RealTime-Glo MT Cell Viability Assay in HepG2 cells - 40 hour (AID 1224870). Further: nearly all actives have a fitted effect of over 50% in size. Further: potency means the concentration at half of the fitted maximal effect. The gist of the method:
(§4)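 HepG2 cells (600/well) mixed with RealTime-Glo MT reagent, settled 5 h at 37 C/5% CO2 before compound addition. Nonlytic NanoLuc luminescence from viable-cell prosubstrate reduction read repeatedly during 40 h treatment at 37 C.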

Experiment [9] is described as follows: qHTS RealTime-Glo MT Cell Viability Assay in HEK293 cells - 16 hour (AID 1224872). Further: nearly all actives have a fitted effect of over 50% in size. Further: potency means the concentration at half of the fitted maximal effect. In short, it runs like this: as §2
Experiment [10] is described as follows: qHTS RealTime-Glo MT Cell Viability Assay in HEK293 cells - 40 hour (AID 1224874). Further: nearly all actives have a fitted effect of over 50% in size. Further: potency means the concentration at half of the fitted maximal effect. As to conditions: RealTime-Glo luminescence; max response: stronger effect = lower value. The gist of the method: (§5)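 HEK293 cells mixed with RealTime-Glo reagents (NanoLuc plus cell-permeant prosubstrate) at 600 cells/well, preincubated 5 h at 37 C/5% CO2, then given 23 nL compound in DMSO. Nonlytic luminescence from viable cells was read at 0, 8, 16, 24, 32 and 40 h.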

A short description of experiment [11]: A CellTox Green Cytotoxicity Assay to monitor cytotoxicity in HEK293 cells - 24 hour (AID 1224875). Further: nearly all actives have a fitted effect of over 45% in size. In short, it runs like this:
as §3

Experiment [12] is described as follows: A CellTox Green Cytotoxicity Assay to monitor cytotoxicity in HepG2 cells - 16 hour (AID 1224876). Further: nearly all actives have a fitted effect of over 45% in size. Further: potency means the concentration at half of the fitted maximal effect. The gist of the method:
(§6)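 HepG2 cells were seeded together with the CellTox Green dye at 600 cells/well, left 5 h at 37 C/5% CO2, then given compounds in DMSO. Fluorescence from dye bound to dead-cell DNA was read repeatedly over 40 h of treatment at 37 C.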

The nature of experiment [13]: qHTS RealTime-Glo MT Cell Viability Assay in HepG2 cells - 32 hour (AID 1224877). Further: nearly all actives have a fitted effect of over 55% in size. Further: potency means the concentration at half of the fitted maximal effect. The gist of the method:
as §1

Experiment [14] in a line: A CellTox Green Cytotoxicity Assay to monitor cytotoxicity in HepG2 cells - 24 hour (AID 1224878). Further: nearly all actives have a fitted effect of over 45% in size. Further: potency means the concentration at half of the fitted maximal effect. The gist of the method:
as §6

A short description of experiment [15]: A CellTox Green Cytotoxicity Assay to monitor cytotoxicity in HepG2 cells - 40 hour (AID 1224879). Further: nearly all actives have a fitted effect of over 40% in size. Further: potency means the concentration at half of the fitted maximal effect. In short, it runs like this:
as §6

Experiment [16] is described as follows: qHTS RealTime-Glo MT Cell Viability Assay in HEK293 cells - 0 hour (AID 1224880). Further: top concentration of the series differs between compounds; nearly all actives have a fitted effect of over 45% in size. The gist of the method:
as §5

Experiment [17] in a line: qHTS assay to identify small molecule agonists of H2AX - cell viability counter screen (AID 1224847; calls by dose curve; further: top concentration of the series differs between compounds; nearly all actives have a fitted effect of over 30% in size). In short, it runs like this: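 After overnight plating of 1000 CHO-K1 cells per well, a 15-concentration compound series was applied for 3 hr at 37C. Luminescence from CellTiter-Glo, read following 30 min at room temperature, reflected cell viability.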
Experiment [18] can be described thus: A CellTox Green Cytotoxicity Assay to monitor cytotoxicity in HEK293 cells - 40 hour (AID 1224871). Further: nearly all actives have a fitted effect of over 45% in size. In short, it runs like this:
as §3

The nature of experiment [19]: qHTS RealTime-Glo MT Cell Viability Assay in HepG2 cells - 8 hour (AID 1224873). Further: nearly all actives have a fitted effect of over 55% in size. The gist of the method:
as §4

The nature of experiment [20]: qHTS assay to identify small molecule agonists of the hypoxia (HIF-1) signaling pathway (AID 1224846; active means well fitted activation curve with a large enough effect in the signal ratio in the repeat runs, not every such curve was filed as active; the % refers to the signal ratio). The gist of the method: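 HRE-bla ME-180 cells (beta-lactamase reporter under hypoxia response element) were plated at 2,000 cells/well in medium with 0.5% dialyzed FBS, rested 5 hrs, then given compounds in DMSO for 17 hrs at 37C, 5% CO2. Reporter induction was read with CCF4-AM FRET substrate.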
On the % scale 0 is the no-effect control and ±100 the full control effect.

`O=[N+]([O-])/C=C/c1ccccc1`: the Potency in experiment [1] is 24.9 µM (active) and 54.9 µM (active); in [2], 20.1 µM (active); in experiment [3] it was 22 µM (active); in experiment [5], 44.4 µM (active) and 19.5 µM (active); in [6], 7.03 µM (active) and 13.8 µM (active); in experiment [8] it was 19.8 µM (active) and 13.8 µM (active). Also, the Potency was 4.98 µM (active) and 12.3 µM (active) in [9]; 6.27 µM (active) and 15.5 µM (active) in [10]; 55.8 µM (active) in experiment [12]; 22.2 µM (active) and 17.4 µM (active) in experiment [13]; 22.2 µM (active) in experiment [14]; 12.5 µM (active) in [15]. Also, the activity change, positive = activation in experiment [4] is -76.3% and -54.1%. For the same compound, the Potency entry in experiment [7] and in experiment [11] was “inactive” throughout. Besides, in experiment [16], the compound was called inactive.

For `CN[C@@H](C)[C@H](O)c1ccccc1`, the Potency result in [1], in experiment [2], in [17], in [5], in [6] and in [7] was “inactive” in each case. The Potency entry in experiment [8], in experiment [18], in [9], in [19], in [11] and in experiment [13] was “inactive” throughout. The Potency entry in [14] and in experiment [15] was “inactive” throughout. Moreover, the max response in experiment [10] was 1.2%. Also, in [16], the call was inactive.

As to `N#CC(C#N)=Cc1ccc(O)c(O)c1`, the Potency entry in [1], in experiment [17], in experiment [5], in experiment [6], in experiment [7] and in [8] was “inactive” throughout. Also, the Potency result in [18], in experiment [9], in experiment [19], in [11], in experiment [12] and in experiment [14] was “inactive” in each case. The Potency entry in experiment [15] was “inactive”. Also, the call in experiment [20] was inactive. Also, in [10], the max response was -6.83%.

As for `c1ccc2sc(SNC3CCCCC3)nc2c1`, the Potency entry in experiment [2], in experiment [17], in experiment [5], in experiment [6], in experiment [7] and in [8] was “inactive” each time. Also, the Potency entry in experiment [18], in experiment [9], in experiment [19], in experiment [11], in experiment [12] and in experiment [13] was “inactive” each time. Also, the Potency entry in experiment [14] and in experiment [15] was “inactive” throughout. In addition, the result in experiment [20] and in experiment [16] was inactive. In experiment [10], the max response is -0.932% and 2.76%.

Regarding `C=C(Cl)Cl`, the Potency result in experiment [1], in [17], in experiment [3], in experiment [5], in experiment [6] and in [7] was “inactive” each time. Also, the Potency result in experiment [8], in experiment [18], in [9], in experiment [19], in experiment [11] and in experiment [12] was “inactive” each time. Moreover, the Potency result in [13], in experiment [14] and in experiment [15] was “inactive” each time. For the same compound, the activity change, positive = activation in experiment [4] was -0.979%. In [10], the max response is 8.47%. Besides, the compound was called inactive in [16].

`Nc1cc(Cl)cc(C(=O)O)c1Cl`: the Potency result in experiment [1], in experiment [17], in [3], in experiment [5], in experiment [6] and in experiment [7] was “inactive” throughout. The Potency entry in experiment [8], in [18], in experiment [9], in experiment [19], in experiment [11] and in [12] was “inactive” throughout. Moreover, the Potency result in [13], in experiment [14] and in experiment [15] was “inactive” in each case. In experiment [4], the activity change, positive = activation is 4.39% and 3.97%. In addition, the max response in experiment [10] is 1.89% and 6.4%. The call in experiment [16] was inactive.

Turning to `CCCCCCCCP(=O)(O)O`, the Potency result in experiment [2], in [17], in [5], in experiment [6], in experiment [7] and in experiment [8] was “inactive” throughout. For the same compound, the Potency entry in experiment [18], in [9], in experiment [19], in experiment [11], in experiment [12] and in experiment [13] was “inactive” throughout. The Potency result in [14] and in experiment [15] was “inactive” throughout. In addition, the max response in experiment [10] was -9.79%. Moreover, in experiment [16], the compound was called inactive.
